High-throughput results deposited in PubChem by National Center for Advancing Translational Sciences (NCATS).
Compounds with a hit are over-represented: about 22% of the library has one in this group of screens.
Pf growth 48h: inhibits P. falciparum growth in the first generation, 48 h. P. falciparum luciferase growth in erythrocytes, 48 h. Potency, µM (top dose mostly 28.7 µM), hits mostly inhibitors. 310,000 tested, 5.9% active
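Read-out is firefly luciferase luminescence from an integrated reporter in P. falciparum, so falling signal marks reduced parasite growth. Infected erythrocytes were at 2% hematocrit and 0.1% parasitemia (final) in Albumax-supplemented RPMI 1640.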
Shiga toxin inh: blocks Shiga toxin action in Vero cells. Vero cells, Shiga toxin protein synthesis inhibition reporter. inhibition, % at 38.7 µM. 290,000 tested, 9.2% active. AID 2315; in the data active = inhibition mostly above about 28%, no sharp cut-off; inactive = mostly below about 43%
LmPK inhibitor: LmPK (Leishmania mexicana) enzyme inhibition; AID 1721; Potency, µM (series often up to 57.5 µM), usual class: inhibitors; purified LmPK, Kinase-Glo ATP luminescence, 1 h; 290,000 tested, 0.37% active; Q27686
Target sequence (Q27686 whole entry, looked up): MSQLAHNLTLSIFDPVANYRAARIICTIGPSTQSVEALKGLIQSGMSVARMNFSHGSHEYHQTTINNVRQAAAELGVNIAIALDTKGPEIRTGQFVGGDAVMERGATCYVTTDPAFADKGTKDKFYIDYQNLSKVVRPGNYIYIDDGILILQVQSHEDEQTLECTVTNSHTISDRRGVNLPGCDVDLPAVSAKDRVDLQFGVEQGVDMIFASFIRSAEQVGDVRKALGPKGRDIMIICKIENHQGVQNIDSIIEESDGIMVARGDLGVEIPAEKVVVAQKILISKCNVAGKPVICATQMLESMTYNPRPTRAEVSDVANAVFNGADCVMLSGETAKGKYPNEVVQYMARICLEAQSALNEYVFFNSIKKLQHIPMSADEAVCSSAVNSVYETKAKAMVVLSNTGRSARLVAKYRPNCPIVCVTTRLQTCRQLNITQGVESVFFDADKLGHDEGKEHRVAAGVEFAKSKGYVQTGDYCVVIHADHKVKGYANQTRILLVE
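Purified LmPK (0.1 nM) with 0.5 mM PEP and 0.1 mM ADP in imidazole buffer pH 7.2 with MgCl2/KCl, 1 h at room temperature. ATP formed was read by luciferase luminescence and normalized to no-enzyme and uninhibited controls.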
Pf growth 96h: P. falciparum growth inhibition at 96 hours. AID 504834. 320,000 tested, 6.9% active. P. falciparum luciferase reporter growth, 96 h. Potency, µM (highest dose often 28.7 µM), hits mostly inhibitors
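Plates of compound plus infected erythrocytes (2% hematocrit, 0.05% parasitemia final) incubate 96 hours, 37 C, 5% CO2. Detection reagent added; reduced luminescence from the parasites' luciferase reporter flags inhibition.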
Cycloheximide cs: counter-screen for Shiga toxin inhibitors: cycloheximide protein synthesis inhibition; cell reporter, cycloheximide protein synthesis inhibition counterscreen; max response, %; 300,000 tested, 12% active; AID 2314; in the data active = max response mostly above about 13%, no sharp cut-off; inactive = mostly below about 14%; also: read at 38.3 µM for the half of the compounds with a filed dose
A number is an active result; 0 = inactive; ? = inconclusive; - = no result shown; [ ] = another dose, or the depositor's remark. Unless noted, calls follow the shape of the dose curve; as a rule, active = well fitted inhibition curve with a large enough effect; inconclusive = small, poorly fitted or top-dose-only effect, or another doubt; inactive = no such curve, though single readings can be large or run the other way.

SMILES	Pf growth 48h	Shiga toxin inh	LmPK inhibitor	Pf growth 96h	Cycloheximide cs
O=C(Nc1ccccn1)c1ccc(-c2ccccc2)cc1	0	0	0	0	0
COc1cccc(OC)c1OCCOc1ccc(C(=O)c2ccccc2)cc1	0	0	0	0.37µM	0
Cc1ccc(-c2nc(NCc3ccc(F)cc3)n(S(C)(=O)=O)n2)cc1	0	0	0	0	0
Cn1c(/N=C/c2cccs2)nc2ccccc21	0	0	14µM	0	0
Cc1ccc(N=N/C(=C\O)C(=O)c2ccncc2)cc1	-	0	0	?	0
O=C(c1cccs1)n1nc(-c2ccc(Cl)cc2)nc1NCc1ccco1	0	0	0	0	0
O=C(CN1CCN(CC(=O)c2ccc(F)cc2)CC1)Nc1ccccc1Cl	?	0	0	0	0
CC(C)CCNC(=O)/C=C/c1ccc(Br)cc1	0	100	0	0	37
CCCN(CCC)C(=O)Nc1cc(Cl)ccc1OC	0	0	0	?	0
CCOc1ccccc1NC(=S)Nc1ccc(S(N)(=O)=O)cc1	0	0	0	0	0
CC1(C)CC(=O)C(N=Nc2ccc(Br)cc2)=C(O)C1	0	0	0	0	0
Cc1ccn2c(c1)nc(=S)n2C(=O)c1ccccc1	0	121.1	?	0	114.2
COC(=O)c1c(NC(=O)C2(C)Cc3ccccc3C(=O)O2)sc2c1CCCC2 (stereo not given)	?	0	0	?	0
Cc1ccc(-c2cc(C(=O)N/N=C/c3ccccc3)n[nH]2)o1	0	82	0	?	25
Cn1cc(Cl)c(C(=O)Nc2cccc(Cl)c2Cl)n1	0	0	0	0	42
CC(C)n1cc(CN2CCC(C(=O)Nc3ccc(Oc4ccccc4F)cc3)CC2)cn1	?	0	0	0	0
C[C@H](NC(=O)c1ccccc1)C(=O)Nc1nc(-c2ccccn2)cs1	?	0	0	0	0
CCCc1cc(=O)[nH]c(SCC(=O)N2CCOCC2)n1	0	0	0	?	0
CCOC(=O)N1C(COCc2ccccc2)C=CCS1(=O)=O (stereo not given)	-	181	-	-	78
CCc1cc(=O)oc2cc(OCC(=O)NCCCN3CCCC3=O)c(Cl)cc12	?	0	0	11.7µM	0
O=C(Nc1cnc2ccccc2c1)N1CCCCC1	0	82	0	0	51
Cc1nc(NC(N)=S)sc1C(=O)Nc1ccccc1	0	0	0	?	0
COc1ccc(/C(N)=N/OC(=O)CC2CCCCC2)cc1OC	?	55	0	?	50
Cc1cccnc1NC(=O)CNC(=O)c1sc2ccccc2c1Cl	0	-	-	0	-
C=CCSc1nnc(Cc2c(C)[nH]c3ccccc23)o1	0	0	0	8.3µM	0
SMILES	Pf growth 48h	Shiga toxin inh	LmPK inhibitor	Pf growth 96h	Cycloheximide cs
COC(=O)c1nccc2c1[nH]c1ccccc12	0	-	-	0	-
c1ccc(-n2cnc3cc(NCc4ccco4)ccc32)cc1	0	63	0	0	35
CC(Sc1nnc(COc2ccc(Cl)cc2)n1Cc1ccco1)C(=O)N1CCNC1=O (stereo not given)	?	-	-	8.28µM	-
c1ccc(-n2cnc3ccccc32)cc1	0	0	0	0	0
COc1ccc2[nH]c(C)c(C(=O)CN3CCN(C/C=C/c4ccccc4)CC3)c2c1	?	0	0	8.28µM	0
CCN(CC)S(=O)(=O)c1ccc(N2CCOCC2)c(NC(=O)Cc2ccccc2F)c1	?	0	0	?	0
O=S(=O)(Nc1cccc(-c2nc3cccnc3s2)c1)c1ccc2c(c1)CCCC2	0	0	0	0	0
CCOC(=O)N1CCC(NC(=O)c2ccc3c(c2)sc2nc(-c4ccc(OC)cc4)cn23)CC1	0	56.6	0	0	20.1
Cc1cc(C)c2nc(SC(C)C#N)cc(C)c2c1 (stereo not given)	-	0	0	0	0
CC12CCC=CC1C(c1ccoc1)N(Cc1ccccc1)C2=O (stereo not given)	-	0	-	-	0
